# Experimental data taken from the supplement of paper PMC5940239.
# Values without a mark were called inactive.
# System: Madurella mycetomatis MM55
# Experiment: percent growth relative to solvent control; higher = less inhibition, active = 20 or less
# Conditions: 100 µM; 7 days
row,Structure (SMILES),percent growth [%]
1,Nc1ncc(-c2ccc(C(F)(F)F)nc2)cc1-c1ccc(C(F)(F)F)nc1,94.5
2,CC(C)N=c1cc2n(-c3ccc(Cl)cc3)c3ccccc3nc-2cc1Nc1ccc(Cl)cc1,105
3,CS(=O)(=O)c1ccccc1C(=O)N(Cc1ccccc1)c1ccccc1,91
4,NC(=O)c1cc(-c2ccsc2)ccc1OCCOc1ccccc1,103
5,Cc1nn2c(=O)c3c([nH]c2c1-c1ccc(Cl)cc1)CCCC3,89.2
6,O=C(Nc1ccnc(-c2cccnc2)n1)c1cc(C(F)(F)F)cc(C(F)(F)F)c1,169
7,COc1cc(C2=NCCN2)ccc1-n1cc(-c2cccc(C3=NCCN3)c2)nn1,166
8,Cc1ccc(S(=O)(=O)Nc2ccc(CN3CCN(C(=O)c4cccc(C#N)c4)CC3)cc2)cc1,90.9
9,Cc1ccc(Oc2ccc(NC(=O)CNc3ccccc3N3CCCC3=O)cc2)cc1,107
10,CCN(CC)S(=O)(=O)c1ccc(Cl)c(C(=O)Nc2ccc3nc(C)sc3c2)c1,119
11,CC(=O)NCC1CN(c2ccc(-c3ccc(CO)cc3)c(F)c2)C(=O)O1 (stereo not drawn),112
12,COc1ccc2nc(C)cc(OCC(=O)Nc3ccccc3OC)c2c1,72.5
13,c1cc(C2=NCCN2)cc(-c2cc(-c3ccc(C4=NCCN4)cc3)no2)c1,73.8
14,O=C(NCc1ccco1)N1CCN(Cc2ccc(Cl)s2)CC1,90.6
15,O=C(C1CCN(c2nnnn2-c2ccccc2)CC1)N1CCc2ccccc2C1,56.4
16,O=C(Nc1c(O)cccc1-c1nc2c(C(=O)O)cccc2o1)c1cc(-c2ccccc2)on1,113
17,Cc1cccnc1NC(=O)c1cccc(OCc2c(C)noc2C)c1,85.1
18,CCOc1ccc(OCC(=O)Nc2cc(C)cc(C)c2)cc1,89.4
19,COc1ccc(-c2cnc3ccc(NCc4ccc(S(N)(=O)=O)cc4)nn23)cn1,86.7

row,Structure (SMILES),percent growth [%]
1,CCc1cc(=O)n(C)c(SC(C)C(=O)Nc2ccc(F)cc2)n1 (stereo not drawn),61.1
2,CC(=O)NC[C@H]1CN(c2ccc(N3CCSCC3)c(F)c2)C(=O)O1,94.5
3,O=C(NC1CC1)c1ccc(CSCc2ccccc2Cl)o1,41.5
4,COC(=O)c1c(NC(=O)c2c(F)c(F)c(F)c(F)c2F)sc2c1CCCCC2,85.5
5,COc1cc(NC(=O)Cc2nn(C)c(=O)c3ccccc23)ccc1Cl,116
6,O=[N+]([O-])c1cn2c(n1)OC[C@@H](OCc1ccc(OC(F)(F)F)cc1)C2,97.3
7,O=C(NCc1nnc2n1CCCCC2)c1ccc(-c2ccc(F)cc2)o1,87.7
8,CC1COC2(CCN(c3nc(=O)c4cc(C(F)(F)F)cc([N+](=O)[O-])c4s3)CC2)O1 (stereo not drawn),79.4
9,CC(C)(C)OC(=O)N1CCC(Cn2nc(-c3cnc4ccccc4c3)c3c(N)ncnc32)CC1,99.2
10,O=C(NC1CC1)c1ccc(N2CCC(Cc3ccccc3)CC2)nc1,104
11,CCS(=O)(=O)N(Cc1ccco1)Cc1cc2ccc(C)cc2nc1O,85
12,CCCCS(=O)(=O)Nc1ccc2cnn(C)c2c1,106
13,CCNC(=O)C(C)Nc1nc(-c2cccnc2)nc2sc(C)c(C)c12 (stereo not drawn),90.4
14,O=C(C1CCCCC1)N1CC(=O)N2CCc3ccccc3C2C1 (stereo not drawn),92.7
15,OCCc1ccc(Nc2nccc(-c3nnc4ccccn34)n2)cc1,88.7
16,Cc1ccc2oc(-c3cc(NC(=O)Cc4ccccc4)ccc3Cl)nc2c1,96
17,COc1ccc(S(=O)(=O)Nc2ccc(CN3CCN(C(=O)c4cccc(C#N)c4)CC3)cc2)cc1,113
18,Cc1cc(Cl)ccc1NC(=O)CCc1ccc(S(=O)(=O)NCC(C)C)cc1,91.1
19,FC(F)(F)c1nnc2ccc(Cl)nn12,116
